Reference: ChEMBL document CHEMBL3988442, “University of Dundee, Small-Polar-MMV Screening Library” (2021)
The whole screen tested about 48,000 compounds, of which about 13,000 (27%) showed an effect of 50% or more. Some of the results follow.

Tested on: Wolbachia pipientis
Experiment: Anti-Wolbachia Cell-Based Screen
Type: functional
Set-up: scale not given: in the data most compounds retested in dose-response had high values
Settings: 5 µM

SMILES | Percent Effect
COC1CN(CCO)S(=O)(=O)c2ccccc21 (stereo not drawn) | 103.3%
CC(=O)N1CCCC1c1nc(C)no1 (stereo not drawn) | 122.1%
Cc1nn(CCn2ccnc2-c2cc3n(n2)CCCNC3)c(C)c1Cl | 1.548%
O=C(NCCNc1ncccn1)C1CC(=O)N(CC(F)(F)F)C1 (stereo not drawn) | 1.939%
O=C(NC1CC1)C1CNCCN1C(=O)CCc1ccc2c(c1)OCO2 (stereo not drawn) | 13.7%
O=C(NCc1ccco1)[C@H]1C[C@H]2OCC[C@H]2N(C(=O)c2ccnnc2)C1 | 110.4%
CCn1cc(NC(=O)CN2C(=O)CC(C)(C)c3ccccc32)cn1 | 116.8%
CC(C)CC(=O)NS(=O)(=O)c1ccc(C#N)cc1C(F)(F)F | 112.6%
O=C(O)[C@@H]1CN(Cc2nc3ncccn3n2)C[C@H]1c1cccc(F)c1 | 4.961%
N#Cc1nccnc1N1CCC(OCCCc2ccccc2)C1 (stereo not drawn) | 1.367%
COc1cccc(F)c1C(C)NC(=O)NCc1cc(C(C)C)no1 (stereo not drawn) | -6.055%
O=C(O)C(F)(F)F.O=C(c1ccncc1)N1CCC2(CCCN(c3ncc(F)cn3)C2)C1 (stereo not drawn) | 105.7%
Cc1ccc(-c2nc(CNCC3CN(C)CCO3)co2)c(C)c1 (stereo not drawn) | 99.3%
CC(=O)N1CCCn2nc(CNS(=O)(=O)N3CCCCCC3)cc2C1 | -0.4584%
Cn1nnnc1SCCNC(=O)C1CCN(C(=O)C2CCCC2)CC1 | 4.852%
CC(C)(C)CC(=O)NC[C@H]1OC[C@@H](NC2CCC(F)(F)CC2)[C@@H]1O | -11.06%
O=S(=O)(c1ccccc1)N1CCOCC(Cc2cccnc2)C1 (stereo not drawn) | 91.68%
O=C(NCCc1nnc2n1CCC2)NCC1(c2ccc(F)cc2)CC1 | 123.4%
CNCC(=O)NC1CC(C)(C)Cc2nc(C(C)(C)C)ncc21 (stereo not drawn) | 107.2%
CCn1ncnc1C1CC(=O)NCc2nc3ccccn3c21 (stereo not drawn) | -4.231%
CC(C)N(C)Cc1cnc2n1CCN(C(=O)Cc1ccsc1)C2.O=C(O)C(F)(F)F | 75.58%
N#Cc1ccc(CN2CCN(C(=O)CCn3cncn3)CC2)cc1 | -1.452%

SMILES | Percent Effect
Cl.OC1(Cn2ccc3ncccc32)CCN(Cc2ccccn2)CC1 | -13.22%
Fc1cnc(NCC2Cn3nnc(-c4ccccc4)c3CO2)nc1 (stereo not drawn) | -26.66%
CO[C@H]1CCN(S(=O)(=O)c2cn(C)cn2)[C@H]1Cc1ccccc1.O=C(O)C(F)(F)F | 1.513%
NC1(CN2CCOCC2)CCCCC1 | 80.74%
Cc1ccc(NC(=O)N2CCCC(O)(CO)CC2)cc1Cl (stereo not drawn) | -14.19%
O=C(c1ccc2c(c1)OCO2)N1CCC(Nc2cccnn2)CC1 | 90.41%
Nc1ncncc1-c1noc([C@@H]2CCCN2CCCc2ccccc2)n1 | 5.428%
Cc1ccc(CN2CCC[C@@H]3CN(C(=O)c4ccco4)C[C@@H]32)o1.O=C(O)C(F)(F)F | -0.1922%
CCc1cnc(N2C[C@H]3C[C@H](C(=O)N4CCOCC4)[C@@H](C2)O3)nc1.O=C(O)C(F)(F)F | 104.4%
CN(C)CCNC(=O)c1cc(-c2cnc(N(C)C)nc2)cn1CC1CC1 | 102.4%
Cc1ccc(OCC(O)CN(C)CC(=O)Nc2cc(C)on2)c(C)c1 (stereo not drawn) | 9.432%
CCN1CC(CN(C)Cc2nc(-c3ccoc3)oc2C)CC1=O (stereo not drawn) | 101.6%
COCC(=O)NCC1Cn2nnc(-c3ccncc3)c2CO1.O=C(O)C(F)(F)F (stereo not drawn) | -3.08%
CN(CCCc1nccn1C)C(=O)C1CCN(C(=O)C2CCC2)CC1 | 9.591%
Cn1ncc(NC(=O)c2noc3c2CCCC3)c1C(N)=O | 112.2%
Cc1ccc(CN2CC(O)CN(C(=O)OCC(C)C)CC2=O)cc1 (stereo not drawn) | 102.7%
Cc1ccccc1C(=O)N1CCCn2nnc(Cn3cccn3)c2C1 | -4.319%
NCC1(CN2CCOCC2)CCCCC1 | 7.377%
COCc1nc(CN2C(=O)OC[C@@H]2C(C)C)no1 | 7.812%
O=C(NCCc1cccs1)NC1CCN(c2ncccn2)CC1 | 110.6%
CC(C)c1cc(C(=O)N2Cc3ccccc3CC2C(=O)O)nn1C (stereo not drawn) | 14.25%
Cc1cnn(CC2CCCCN2C(=O)Cc2csc(C)n2)c1 (stereo not drawn) | 1.923%

SMILES | Percent Effect
O=C(CCc1cc2n(n1)CCCN(CCc1ccccc1)C2)NC1CC1 | 113.2%
Cc1cc(C)nc(NC(C)Cc2cnccn2)n1 (stereo not drawn) | -26.5%
CCn1cc(S(=O)(=O)NC(CO)Cc2c[nH]c3ccccc23)cn1 (stereo not drawn) | -10.13%
O=C(Nc1cnccn1)[C@H]1COC[C@H]2CN(C3CCCC3)C[C@H]21.O=C(O)C(F)(F)F | 12.06%
O=C(O)C(F)(F)F.O=C(c1ccc2[nH]ccc2c1)N1Cc2nc(CN3CCCCC3)oc2C1 | -9.773%
CCOC(=O)[C@]12CCCN(Cc3cccs3)C[C@H]1CN(C(C)C)C2.O=C(O)C(F)(F)F.O=C(O)C(F)(F)F | 108.6%
CCOc1ccccc1CSCCn1nc2ccccn2c1=O | -0.2652%
Cc1nnc(N2CCCC(CS(N)(=O)=O)C2)c(C#N)c1C (stereo not drawn) | -0.6364%
O=C(c1ccoc1)N1C[C@H]2CC[C@@]3(N=C(c4ccccc4)NC3=O)[C@H]2C1 | -13.12%
COc1ccc(C)cc1CN1CCC(c2cc3ncccc3cn2)CC1.Cl | 107%
CS(=O)(=O)N1CCc2ncc(CNC(=O)C3CCC3)n2CC1 | 95.01%
O=C(NCc1cn2c(n1)CN(Cc1cccnc1)CC2)C1CCC1.O=C(O)C(F)(F)F.O=C(O)C(F)(F)F | -2.2%
Cn1cc(C(=O)N[C@@H]2CN(Cc3ccc(F)cc3)[C@@H]3CCCO[C@@H]32)cn1.O=C(O)C(F)(F)F | -4.433%
O=C1CC2(CCN(C(=O)c3csc(-c4ccccc4)n3)C2)C(=O)N1 (stereo not drawn) | 6.339%
COc1ccc(-n2ccc(C(=O)N3CCN(C)CC3C)n2)cc1 (stereo not drawn) | -4.695%
Cc1cc(CN2CCC(CNC(=O)c3cnc(C)nc3C)C2)[nH]n1 (stereo not drawn) | -6.024%
CO[C@@H]1CC[C@H]2[C@H]1OCCN2C(=O)c1ccc(C)nc1.O=C(O)C(F)(F)F | 2.504%
Cc1nnc(CCNC(=O)Nc2ccc(S(C)(=O)=O)cc2)[nH]1 | -1.089%
CC(O)(CCc1ccccc1)CNC(=O)c1ccsc1 (stereo not drawn) | 16.96%
COc1cc(OC)cc(N2CCC(NCc3cccs3)C2=O)c1 (stereo not drawn) | -13.31%
CCCN1CCCC2(CCN(Cc3cncn3C3CCCCC3)C2)C1=O (stereo not drawn) | -18.59%
Cc1nc(N2CCCC2)nc2c1CCN(Cc1ccoc1)CC2.O=C(O)C(F)(F)F | 6.139%

SMILES | Percent Effect
NC1CCCCN(Cc2cc(C3CCCCC3)no2)C1 (stereo not drawn) | 4.436%
CCCN(CC(=O)OC)S(=O)(=O)c1cnc2c(c1)c(C)nn2C | 9.963%
CC(=O)N(CCc1nc(-c2cc(C(N)=O)oc2C)cs1)C(C)C | 1.206%
CCC(NC(N)=O)c1ccccc1OCC(=O)N1CCCC1 (stereo not drawn) | -5.34%
COc1ccc(-c2noc([C@@H](C)NS(=O)(=O)CC(C)C)c2C(=O)O)cc1 | -11.95%
Cc1noc(CN2CCN(C(C)C(=O)NCc3cccs3)CC2)n1 (stereo not drawn) | 10.97%
O=C(O)C(F)(F)F.O=C([C@H]1COC[C@H]2CN(C3CCCC3)C[C@H]21)N1CCCO1 | 3.277%
CN(C)Cc1nnc(C(=O)N(C)Cc2ccc(F)cc2)o1 | -46.46%
CNS(=O)(=O)c1cccc(C(C)NCc2nccn2C(C)C)c1 (stereo not drawn) | -13.68%
CNS(=O)(=O)c1ccc(C(=O)N2CCCCC2c2ccc(C)cc2)o1 (stereo not drawn) | 124%
O=C(CN(Cc1ccccc1)CC1CCOCC1)Nc1nccs1 | -5.546%
CNS(=O)(=O)c1cccc(C(C)NCc2ccccc2)c1 (stereo not drawn) | -4.826%
CC(=O)N1CCN(C[C@H]2CC[C@@H](Cc3ccc4c(c3)OCO4)O2)CC1 | 6.248%
O=C(c1ccc[nH]1)N1CCCC(c2cc(C(F)(F)F)[nH]n2)C1 (stereo not drawn) | -9.471%
NC(c1ccc(F)cc1)c1cccs1 (stereo not drawn) | 14.08%
Cc1cccc(CN2CCN(C(=O)c3cc(Cl)c[nH]c3=O)CC2)c1 | -10.72%
Cc1ccc(N2CCC(C(O)c3cccs3)CC2)nn1 (stereo not drawn) | 12.98%
O=C(CSC1=NS(=O)(=O)c2cc(F)ccc2N1)Nc1cccc(Cl)c1 | 1.822%
CN1CCc2nc(C3CCCN(C(=O)CC4CCCCC4)C3)ncc2C1 (stereo not drawn) | 117.4%
Cc1ccc(C(CNCc2nccn2C)N2CCOCC2)s1 (stereo not drawn) | -4.854%
CCN(CC)C(=O)c1cnc(Sc2nccn2C)c(Cl)c1 | -3.996%
O=C(c1cn(-c2ccccc2Cl)nn1)N1CCCSCC1 | 0.4154%

SMILES | Percent Effect
CCOc1ccc(CN2CCCC(c3nn(C)c(=O)n3CC)C2)cn1 (stereo not drawn) | 24.07%
Cc1ccc2[nH]c(=O)cc(C(=O)NCCCn3nccc3C3CC3)c2c1 | -8.543%
O=C(Cn1c(=O)n(Cc2ccco2)c2ncccc21)NC1CC1 | 115.8%
CC(C)N1CC2(CCC1=O)CCN(C(=O)c1cc(F)ccc1Cl)CC2 | -13.76%
CC(=O)N1CCN(Cc2nnc(C(C)(C)C)o2)CC1 | -8.386%
Cc1cnn(C2CCCN(C(=O)c3ccc(N4CCCC4)nc3)C2)c1 (stereo not drawn) | 85.57%
COc1cccc(OC2CN(C(=O)c3ccnc(OC)c3)C2)c1 | 6.103%
c1cnn(Cc2ccc(CN3CCC4(CCCNC4)C3)cc2)c1 (stereo not drawn) | 7.706%
CC(C)c1ccc(CNC(c2ccc(F)cn2)C(C)C)cc1 (stereo not drawn) | 100.5%
Cc1nonc1NC(=O)c1ccc(F)c(COCC2CC2)c1 | -55.79%
CS(=O)(=O)N1CC(c2nc[nH]n2)c2cc(C(=O)NC3CC3)ccc21 (stereo not drawn) | -11.05%
O=C(CCCc1ccccn1)N1CCC(Nc2cccnn2)CC1 | -8.554%
CS(=O)(=O)NC[C@H]1Cn2c(-c3ccc(Cl)cc3)cnc2CO1 | -25.96%
Cc1noc(C)c1CCC(=O)NC(C)c1nnc2n1CCC2 (stereo not drawn) | -11.45%
CC(C)C(NC(=O)N1CCN(c2ccc(Cl)cc2)CC1)C(=O)NC1CC1 (stereo not drawn) | 0.3878%
O=C1CC(c2ccccc2)c2snc(C(=O)O)c2N1 (stereo not drawn) | -4.128%
COc1ccc(Br)cc1CCC(=O)N1CCCC(O)C1 (stereo not drawn) | -4.291%
COc1cc(N2CCC3(CC2)CC(N2CCOCC2)C3)ncn1.O=C(O)C(F)(F)F | -37.73%
Cn1cnnc1C1CCCN(C(=O)c2cc3ccccc3[nH]2)C1 (stereo not drawn) | 124.8%
CN(Cc1cccc(F)c1)C(=O)CN1CCCC(Cn2cncn2)C1 (stereo not drawn) | 16.73%
